NRP1-CendR mod: modulators of CendR peptide binding to NRP-1, primary screen, biochemical, fluorescence polarization, uHTS; inhibition, % at 25 µM; AID 602438, 2012; FAM-RPARPAR peptide binding to NRP-1; hit rate 0.85% among 360,000;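 active means inhibition or corrected inhibition above about 18%, plus a signal ratio from 0.5 to 1.5, limit read from the data, passing the limit was not always enough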
SKN-1 block: suppressors of acrylamide-induced Pgst-4::GFP reporter in worms, primary screen, SKN-1 inhibitor project, whole organism, uHTS, GFP/RFP fluorescence ratio, strain VP596; C. elegans VP596 Pgst-4::GFP/RFP ratio, 24 h; inhibition, % at 21.8 µM; hit rate 0.49% among 360,000;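 active means interference check ratio from 0.5 to 1.5 plus GFP to RFP signal ratio inhibition reaching or exceeding a fixed threshold, cut at about 30% in these data, passing the limit was not always enough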
MEKK2wt PB1 HTS: modulators of MEK5 binding to wildtype MEKK2, primary screen, biochemical, multiplex bead flow cytometry, Alexa488-MEK5. hit rate 1.1% among 290,000. AID 1531, 2009. Alexa488-MEK5 binding to MEKK2 WT; actives lie on both sides. binding response (% of control), % at 10 µM; in the data active means binding response below about 67% or above about 130%
MEKK2mut PB1 HTS: MEK5 binding signal on mutant MEKK2 PB1, primary screen, biochemical, multiplex bead flow cytometry, Alexa488-MEK5. Alexa488-MEK5 binding to MEKK2 mutant. percent response, % at 10 µM. hit rate 0.35% among 290,000; in the data active means percent response above about 24%, passing the limit was not always enough
MEKK3 PB1 HTS: modulators of MEKK3-MEK5 PB1 binding, primary screen, biochemical, wildtype MEKK3, multiplex bead flow cytometry, Alexa488-MEK5. hit rate 1.4% among 290,000. bead-based flow cytometry, Alexa488-MEK5 binding to MEKK3; actives lie on both sides; 0 = blocked by unlabeled MEK5, 100 = vehicle. binding response (% of control), % at 10 µM. Mitogen-activated protein kinase kinase kinase 3 (Homo sapiens), Q99759;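 active means binding response more than 3 SD above or below the average of its plate-row segment, actives on both sides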;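 further: Alexa488 bead fluorescence after subtracting the streptavidin-only scavenger bead signal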
Starred values were filed as active, the others as inactive; x = no result shown. Hits are enriched below; roughly 3.2% of the tested compounds scored in any of these assays.

SMILES | NRP1-CendR mod | SKN-1 block | MEKK2wt PB1 HTS | MEKK2mut PB1 HTS | MEKK3 PB1 HTS
CC1(C)CC(=O)C=C(c2ccc(COC(=O)Cc3ccccc3)cc2)C1=O | 1 | 0 | x | x | x
COCC(=O)Nc1sc2c(c1C(=O)OC)CCCC2 | -5 | 34* | 99 | -13 | 96
CCCCCCCC(=O)Nc1cc(C(=O)NCCC)ccc1N1CCC2(CC1)CC(c1ccccc1)=NO2 | -1 | -4 | 91 | -6 | 98
Cc1cc(N)c2cc(NC(=O)/C=C/c3ccccc3Cl)ccc2n1 | -72 | 29 | 252* | 117* | 104
CCCn1nc([N+](=O)[O-])c(C(C#N)c2nc3ccccc3s2)c(Cl)c1=O (stereo not drawn) | 34* | 18 | 103 | 4 | 103
CCOc1ccc(C(=O)COC(=O)c2nn(CC)c(=O)c3ccccc23)cc1 | 19* | 4 | x | x | x
Nc1nnc(SCC(=O)N2CCN(c3cccc(Cl)c3)CC2)n1-c1ccccc1 | -14 | 38* | 99 | -1 | 110
COc1cc2ccccc2cc1C(=O)N(CCN(C)C)c1nc2c(F)cc(F)cc2s1 | 2 | -2 | 126 | 13 | 104
Clc1ccc(CN2CCN(c3ncccn3)CC2)c(Cl)c1 | 6 | 19 | 88 | -3 | 83
COc1ccccc1C(CNC(=O)CCNS(=O)(=O)c1ccc(Br)cc1)N1CCCC1 (stereo not drawn) | -4 | 7 | x | x | x
Cc1ccc(N=C2NC(=O)/C(=C\c3ccc(C)s3)S2)cc1 | -37 | 38* | 90 | -9 | 96
O=C1CNC(=S)N1C(CO)c1ccccc1 (stereo not drawn) | 3 | 2 | 101 | 3 | 103
Cc1cnccc1CNC(=O)CC1C(=O)NCCN1CC(C)(C)C (stereo not drawn) | 26* | 20 | 97 | -12 | 105
Cc1ccc2nc(CSc3nnc(-c4ccco4)n3-c3ccccc3)cc(=O)n2c1 | -2 | 17 | 101 | 4 | 101
CC(=O)N/N=C/c1cc(C(C)C)cc(/C=N/NC(C)=O)c1O | 41* | 4 | 85 | -13 | 94
CC1(C(=O)Nc2ccc3c(c2)OCCO3)CSCC(=O)N1Cc1ccco1 (stereo not drawn) | 4 | 2 | x | x | x
CN(C)/N=C/C=C1\CC/C(=C\c2ccc(Br)cc2)C1=O | -71 | 41* | x | x | x
COc1ccc2[nH]c(=O)c(CN(C(=O)c3cccnc3)c3cc(C)ccc3C)cc2c1 | -7 | -6 | 98 | 1 | 96
CCOC(=O)CNC(=O)C1(/C=C/c2ccccc2)CC(=O)N1c1ccc(C)cc1 (stereo not drawn) | -5 | -12 | 94 | 0 | 95
Cc1nn(-c2ccccc2)c2sc(C(=O)n3cccn3)cc12 | -10 | -5 | 108 | 3 | 105
Cn1c(-c2ccc(Br)o2)nc2cc(Br)ccc21 | -14 | 43* | 106 | 6 | 104
CCC1=C[C@H]2CN(C1)Cc1c([nH]c3ccccc13)[C@@](C(=O)OC)(c1cc3c(cc1OC)N(C)[C@H]1[C@@](O)(C(=O)OC)[C@H](OC(C)=O)[C@]4(CC)C=CCN5CC[C@]31[C@@H]54)C2 | x | x | 183* | 32* | 111
CSc1ccc(-c2cc(=O)c3ccccc3o2)cc1 | -9 | 47* | 90 | -4 | 89
CNC(=S)N/N=C1\C(=O)c2cccc3cccc1c23 | 9 | 3 | 99 | -3 | 95
CCCOc1ccc(OCC(=O)c2[nH]c(C)c(C(C)=O)c2C)cc1 | 41* | 2 | 100 | -2 | 96
O=C(N/N=C/c1ccncc1)c1cccc(N/N=C/c2ccncc2)c1 | -2 | 15 | 100 | -1 | 98
C(=N\NC1=Nc2cccc3cccc1c23)/c1ccccn1 | -73 | 7 | 8.0* | 1 | 95
COc1cc(S(=O)(=O)N(Cc2ccc(C)cc2)Cc2ccco2)ccc1-n1cnnn1 | -16 | 4 | 93 | -6 | 98
CCn1nc(NS(=O)(=O)c2ccc([N+](=O)[O-])cc2)c2cc3ccccc3nc21 | 6 | 29 | 99 | 6 | 99
